Measurements from ChEMBL document CHEMBL4888484, “Replenishing the malaria drug discovery pipeline: Screening and hit evaluation of the MMV Hit Generation Library 1 (HGL1) against asexual blood stage Plasmodium falciparum ,using a nano luciferase reporter read-out” (2022).
About 540 (0.36%) of roughly 150,000 compounds showed an effect of 50% or more. The entries come from a sample that favours strong results as a whole.

Each molecule was assayed on Plasmodium falciparum (assay: Primary screen in NF54 nanoGlo assay, in single point, at 2uM, 72h; a lower Z score goes with more inhibition). Details: timepoint 72 hour.
Format: functional, Erythrocyte

SMILES | % Inhibition | Z score
O=C(Nc1ccc(Cl)c(N2CCCS2(=O)=O)c1)NC1CCOCC1 | -13% | 1.52
CCNC(=O)O[C@@H]1CC[C@]2(C)C(CC[C@@H](O)[C@H]2CC(=O)NCc2cccs2)[C@]1(C)CO (stereo not given in full) | -4% | 0.6
Cc1csc(S(=O)(=O)N2CC[C@H](n3cccn3)C2)c1 | 82% | 1.47
Cc1nccn1CCNC(=O)c1cc2cccc(Cl)c2n1C | -16% | 1.43
COc1cc(-c2cc(-c3cccnc3)c3c(ccc4ccccc43)n2)cc(Cl)c1O | 18% | -2.48
CC(=O)c1cccc(NC(=O)[C@@]23CCC(=O)N2c2ccccc2C(=O)N3C)c1 | 84% | -11.29
COc1ccc(C)c2sc(N(CCCn3ccnc3)C(=O)Cc3ccc(F)cc3)nc12 | 78% | -7.85
CC(C)Cc1noc(CNC(=O)c2nn(C)cc2Cl)n1 | -7% | 1.19
O=C1CN(Cc2nc(-c3ccccc3)nn2C2CCCCC2)CCN1 | -7% | 1.19
CCc1ccc(CN2CCC[C@H](CNC(=O)c3ccc[nH]3)C2)nc1 | -4% | 0.44
COCCC(CNC(C)c1nccnc1C)NC(=O)OC(C)(C)C (stereo not given) | -12% | 1.51
CCc1ccc(-c2cc(C(=O)Nc3ccc4nc(NS(C)(=O)=O)sc4c3)[nH]n2)cc1 | -13% | 1.27
Cn1nc(-c2nc(-c3cccc(F)c3)no2)c2c1CCN(C(=O)c1cccc(F)c1)C2 | -7% | 0.84
N#C[C@H]1C(=O)c2ccccc2N(Cc2ccccc2)C1=O | -5% | 0.84
O=C1CCN(Cc2cc3cc4c(cc3nc2-c2ccc(Cl)cc2)OCO4)CCN1 | 2% | -0.18
C[C@@H](CNC(=O)C(C)(C)C)c1ccccc1 | -10% | 0.9
COc1ccccc1-c1nnc2c3ccc(Cl)cc3nc(N3CCN(C(=O)c4ccc(C)cc4)CC3)n12 | -13% | 1.38
Cc1cc(C)n(Cc2c(C(=O)NCc3ccc(N(C)C)cc3)noc2C)n1 | -13% | 1.35
CCOCCC1CCN(C(=O)c2cccc(-n3cccn3)n2)CC1 | -15% | 1.43
CN1CCCN(c2ccc3ccc(F)cc3n2)CC1 | -5% | 0.48
O=C(c1cccc(C(F)(F)F)c1)N1CCC(n2cnnc2C2CC2)CC1 | 2% | -0.34
COCCNC(=O)[C@@H](C)[C@@H]1CC[C@@]2(C)CC[C@H](NC(=O)CC(C)(C)C)[C@@H](C)[C@@H]2[C@H]1O | 31% | -3.58
O=C(Nc1nc(C(=O)N2CCN(c3ncccn3)CC2)co1)c1ccsc1 | -2% | 0.31
COC(=O)[C@@H]1C[C@@H](O)CN1Cc1ccncc1Cl | -4% | 0.5
Cc1ccc(NC(=O)c2cccc(F)c2)c(-c2nc3ccccc3nc2O)c1 | -15% | 1.64

SMILES | % Inhibition | Z score
O=S(=O)(NC1CCc2ccc(Cl)cc21)[C@H]1COC[C@@H]1O (stereo not given in full) | -11% | 1.47
CCN=C(NCc1noc(C)n1)NCc1ccccc1OC(C)(C)C | -6% | 0.55
Cc1nc(C(=O)NC[C@@]23CCC[C@@H]2OCC3)c(-c2ccccc2)o1 | 0% | -0.01
CCCOc1ccc(C2C3C(=O)N(c4cccc5ccccc45)C(=O)C3ON2c2ccccc2)cc1OC (stereo not given) | -14% | 1.48
CCC1([C@@](O)(C#CCN(Cc2ccccc2)C(C)(C)C)c2ccccc2)CCCC1 | 33% | -3.73
Cc1ccc(C(=O)Nc2cc(C(=O)N3CCCCC3C)cc(C(=O)N3CCCCC3C)c2)cc1 (stereo not given) | 6% | -0.87
Cc1oc(C2CCN(C(=O)Nc3cccc(F)c3C)CC2)nc1C(=O)N1CCCC1 | -3% | 0.55
Cc1ccc(NC(=O)N2CCC(C(NC(=O)c3ccccc3)C(=O)N3CCCCC3C)CC2)cc1 (stereo not given) | 70% | 0.76
Cc1cccn(CC(=O)N2CCC(=O)[C@@H](C)C2)c1=O | 2% | -0.36
CN1CCC(N2CCN(Cc3ccc4cc(O)ccc4c3)CC2)CC1 | 90% | -8.27
CN(C)S(=O)(=O)N1CCC2(CCC(=O)N(CCc3ccccn3)C2)CC1 | -12% | 1.7
Cc1ccc(S(=O)(=O)c2c(NS(=O)(=O)c3ccc(F)cc3)n(CCc3ccccc3)c3nc4ccccc4nc23)cc1 | 98% | -8.73
CC1=NN(c2ccccc2)C(=O)C12Cc1ccc(Cl)cc1N1CCCCC12 (stereo not given) | 8% | -1.22
CCC[C@H]1CN(C(=O)c2cccc3cn[nH]c23)CCN1CCOC | 4% | -0.6
COC(=O)C1CN(C(=O)CCc2cnn(C)c2)CC1c1ccccc1 (stereo not given) | -13% | 2.28
CN(CC(c1ccccc1)c1ccccc1)[C@H]1COC[C@@H]1O | -10% | 1.87
COc1ccc(-c2nn3c(N4CCCCCC4)cc(C)nc3c2C)cc1OC | -8% | 1.59
OCCN(CCO)C[C@H](O)COc1c(Br)cc(Br)cc1Br | -7% | 1.05
O=C(Nc1cccnc1)c1cccc(Oc2cccc(C(F)(F)F)c2)c1 | -13% | 1.85
CO[C@H]1CCOC[C@@H]1NC1CCN(c2ncc3ccc(F)cc3n2)CC1 | 1% | -0.16
CN(CC(=O)NCc1ccco1)c1nnc(N2CCCC2=O)s1 | 73% | -0.5
COc1nccnc1NCC1(N(C)C)CCCCC1 | 2% | -0.41
FC(F)(F)c1cccc(Nc2c3ccccc3nc3ccccc23)c1 | 10% | -0.85
CCc1cnccc1NC(=O)CCCC1CCOCC1 | -3% | 0.38
CCn1ncnc1CNC1CC(c2ccc(Br)cc2)C1 (stereo not given) | -13% | 1.96
